Measurements taken from PubChem BioAssay.
Values joined by “and” are separate entries in the source; they are usually repeats but may differ in a detail not shown here. Equal entries are not always repeated. Active and inactive are the calls of the source.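 The calls were made as follows, unless noted: active = inhibition at or above 50% relative to wild type and mutant plate controls; inactive = inhibition below 50%.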

Legend:
[1] = inhibitors of TNFa-induced NFkB p65 translocation, primary screen, imaging, HUVEC, MLSMR starter and 10KST1 sets (AID 438;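 active = inhibition above 20% together with a positive visual image hit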;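 also: compound added about 3h40 before a 20 min TNFalpha stimulation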;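 as to inhibition: signal is the nuclear over cytoplasmic p65 intensity ratio per well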); conditions: HUVEC TNFa-induced p65 nuclear translocation; cell count: measured here: nuclei count (cytotoxicity indicator), at 2.08 µM; inhibition: at 2 µM, stronger effect = higher value, 0% TNFa-plus-vehicle, 100% no-TNFa wells
[2] = inhibitors of mutant huntingtin aggregation, primary screen, imaging, exon1htt(103Q)mCFP cells, high-content imaging (AID 483;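 active = visual image review flags a hit and inhibition of aggregation exceeds 20%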;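 also: compound exposure lasted 3 days before fixation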;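 as to nuclei count: percent of the per-plate median nuclei count of sample wells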); conditions: exon1htt(103Q)mCFP cell line, aggregate imaging, at 2 µM; inhibition of aggregation: stronger effect = higher value; nuclei count: measured here: cell count, toxicity
[3] = inhibitors of E-selectin induction by TNFa, primary screen, imaging, HUVEC, immunofluorescence, MLSMR starter and 10KST1 sets (AID 487;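 active = visually confirmed hit in the image check and inhibition above 20%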;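 as to inhibition: signal is fraction of cell area covered by stained E-selectin grains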;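 as to nuclei count: 100% = median nuclei count of all wells on the same plate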); conditions: HUVEC TNFalpha-induced E-selectin immunofluorescence imaging, at 2 µM; inhibition: stronger effect = higher value; nuclei count: measured here: cell number, toxicity
[4] = DUSP6 inhibitors restoring Erk phosphorylation by chemical complementation, primary imaging in DUSP6-transfected HeLa (AID 609;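 active = compounds giving at least 50% inhibition in the cell-based MKP-3 phosphatase rescue imaging test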;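 as to inhibition: phospho-Erk level distribution per well compared with pooled transfected vehicle control wells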); conditions: HeLa MKP-3 transfected, phospho-Erk imaging KS statistic, at 10 µM, cells stimulated with TPA for 15 min
[5] = biological target: Dual specificity protein phosphatase 6 (Homo sapiens) (UniProt Q16828); test: as above; conditions: HeLa MKP-3 transfected, phospho-Erk imaging KS statistic; at 10 µM; stronger effect = higher value; cells stimulated with TPA for 15 min
Chain of Dual specificity protein phosphatase 6 (Homo sapiens) (Q16828 whole entry, looked up): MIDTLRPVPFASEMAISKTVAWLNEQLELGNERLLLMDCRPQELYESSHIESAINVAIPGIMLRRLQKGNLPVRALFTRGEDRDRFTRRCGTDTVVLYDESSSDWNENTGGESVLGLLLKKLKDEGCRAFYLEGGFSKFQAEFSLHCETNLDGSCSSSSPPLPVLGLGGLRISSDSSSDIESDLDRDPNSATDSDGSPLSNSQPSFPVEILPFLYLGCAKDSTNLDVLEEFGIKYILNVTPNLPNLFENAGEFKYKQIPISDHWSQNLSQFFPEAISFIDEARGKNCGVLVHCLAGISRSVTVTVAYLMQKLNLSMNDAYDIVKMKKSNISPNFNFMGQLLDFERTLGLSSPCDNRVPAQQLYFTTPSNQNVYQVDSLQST

[6] = biological target: Voltage-gated potassium channel subunit beta-2 (Rattus norvegicus) (UniProt P62483); test: KvBeta enzyme negative modulators, primary screen, biochemical, NADPH fluorescence (AID 622;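 active = fluorescence slope higher than the sample average by over 3 SD, cut at about -0.22 in these data, passing the limit was not always enough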;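 also: slope of raw intensity against log time taken from 70 to 1610 s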); conditions: recombinant KvBeta, 4-cyanobenzaldehyde reduction, at 10 µM, stronger effect = higher value
Chain of Voltage-gated potassium channel subunit beta-2 (Rattus norvegicus) (P62483 whole entry, looked up): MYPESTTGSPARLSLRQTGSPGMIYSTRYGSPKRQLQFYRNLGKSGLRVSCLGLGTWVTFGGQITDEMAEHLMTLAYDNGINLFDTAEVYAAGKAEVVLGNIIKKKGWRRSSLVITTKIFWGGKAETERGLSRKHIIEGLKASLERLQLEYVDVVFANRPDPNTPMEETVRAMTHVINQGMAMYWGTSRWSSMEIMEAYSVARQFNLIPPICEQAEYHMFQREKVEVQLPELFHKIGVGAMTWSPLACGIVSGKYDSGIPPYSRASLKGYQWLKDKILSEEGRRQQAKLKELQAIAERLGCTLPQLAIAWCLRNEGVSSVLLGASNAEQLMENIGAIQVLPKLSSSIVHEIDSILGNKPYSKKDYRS

[7] = biological target: Voltage-gated potassium channel subunit beta-2 (Rattus norvegicus) (UniProt P62483); test: KvBeta positive modulators, primary screen, biochemical, NADPH fluorescence (AID 623;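 active = NADPH fluorescence slope more negative than the mean of all samples by about 3 SD, 99.7% confidence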;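 also: fluorescence intensity change per second fitted from 20 to 320 s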); conditions: Recombinant KvBeta, NADPH fluorescence decrease slope, 10 min; at 10 µM; stronger effect = lower value
[8] = biological target: Alpha-2C adrenergic receptor (Homo sapiens) (UniProt P18825); test: modulators of alpha2C/GIRK thallium flux, primary screen, cell-based, HEK293 alpha2C/GIRK1/2 (AID 624;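 active = fluorescence slope after compound addition differing from the mean of all screened samples at 99.7% confidence, in either direction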;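 also: slope of fluorescence ratio to pre-addition baseline per second over 15 to 24 s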); conditions: thallium flux BTC fluorescence, at 10 µM, actives lie on both sides
Chain of Alpha-2C adrenergic receptor (Homo sapiens) (P18825 whole entry, looked up): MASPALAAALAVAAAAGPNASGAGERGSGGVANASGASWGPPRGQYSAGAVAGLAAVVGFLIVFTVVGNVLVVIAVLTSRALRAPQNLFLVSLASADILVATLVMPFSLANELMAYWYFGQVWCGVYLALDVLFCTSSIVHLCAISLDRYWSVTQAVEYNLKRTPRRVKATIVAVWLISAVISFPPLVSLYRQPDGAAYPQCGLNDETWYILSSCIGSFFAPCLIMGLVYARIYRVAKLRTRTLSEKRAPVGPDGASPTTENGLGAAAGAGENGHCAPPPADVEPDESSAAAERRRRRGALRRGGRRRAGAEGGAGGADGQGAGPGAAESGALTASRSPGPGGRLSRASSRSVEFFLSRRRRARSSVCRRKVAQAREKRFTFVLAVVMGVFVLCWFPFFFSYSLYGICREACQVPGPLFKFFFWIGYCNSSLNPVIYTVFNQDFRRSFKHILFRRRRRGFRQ

[9] = inhibitors of Chlamydomonas gravitaxis, primary screen, whole organism, Chlamydomonas reinhardtii, WT vs cilia-less mutant, absorbance, 96-well (AID 463189); conditions: OD600 absorbance, 2 days, at 10 µM, stronger effect = higher value;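 also: 0% = wild type cc124 cells in DMSO and 100% = ciliumless bld1 mutant cells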
[10] = inhibitors of Sendai virus-induced IRF3 signaling, primary screen, TLR/RLR signaling modifier project, cell-based, Sendai virus stimulus, luciferase, 10K MLSCN set (AID 602276;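 active = inhibition at or above 50% at 10 µM; inactive = inhibition below 50%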;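 also: firefly luciferase from ISG56 promoter only with Renilla not read in this screen; 0% = Sendai virus plus DMSO and 100% = medium plus DMSO without virus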); conditions: HEK293 RL24 IRF3 luciferase reporter, at 10 µM, stronger effect = higher value
[11] = inhibitors of poly I:C-induced TLR3 signaling, primary screen, cell-based, poly I:C stimulus, luciferase, 10K MLSCN set (AID 602277;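 active = inhibition of the reporter signal at or above 50%; inactive = inhibition below 50%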); conditions: HEK293-TLR3 RL24 IRF3 luciferase reporter, at 10 µM, stronger effect = higher value
[12] = biological target: Muscarinic acetylcholine receptor M4 (Homo sapiens) (UniProt P08173); test: compounds altering M4/GIRK thallium flux, either direction, primary screen, M4 allosteric agonist project, cell-based, HEK293 M4/GIRK, BTC-AM (AID 625;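 active = fluorescence slope after compound addition differing from the mean of all tested samples at 99.7% confidence, mostly higher but some lower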;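 also: thallium influx through GIRK channels coupled to M4 in HEK293 cells with BTC-AM dye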); conditions: at 10 µM, actives lie on both sides
Chain of Muscarinic acetylcholine receptor M4 (Homo sapiens) (P08173 whole entry, looked up): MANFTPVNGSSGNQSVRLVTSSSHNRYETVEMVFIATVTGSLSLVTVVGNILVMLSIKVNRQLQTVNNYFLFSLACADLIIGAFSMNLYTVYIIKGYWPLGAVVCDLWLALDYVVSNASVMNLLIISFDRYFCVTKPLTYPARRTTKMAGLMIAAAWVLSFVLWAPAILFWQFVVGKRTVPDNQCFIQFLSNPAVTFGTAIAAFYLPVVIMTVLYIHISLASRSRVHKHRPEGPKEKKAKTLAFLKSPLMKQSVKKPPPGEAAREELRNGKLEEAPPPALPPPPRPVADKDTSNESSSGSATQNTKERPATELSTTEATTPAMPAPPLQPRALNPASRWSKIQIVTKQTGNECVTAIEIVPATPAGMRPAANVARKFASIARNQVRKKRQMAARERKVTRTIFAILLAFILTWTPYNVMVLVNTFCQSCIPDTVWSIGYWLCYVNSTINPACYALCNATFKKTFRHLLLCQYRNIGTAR

[13] = inhibitors of larval lipid processing in zebrafish, primary screen, whole organism, PED6 fluorescence, gall bladder and intestine (AID 686;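 active = a full or partial loss of lipid-probe fluorescence in the fish gall bladder, intestine or both, judged by eye; inactive = no fluorescence loss, or compound toxic to the fish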;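 also: larvae 5 to 7 days old with five fish per well; signal comes from phospholipase A2 cleavage of quenched PED6 carried via bile; overnight exposure to compound and PED6 before scoring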); conditions: Zebrafish larvae PED6 lipid processing, fluorescence scoring; screened at 20 µM (by protocol)
[14] = measured here: cell density z-score
[15] = measured here: nuclear c-Myc green intensity z-score
[16] = measured here: nuclear pErk red intensity z-score, stronger effect = higher value

SMILES	cell count [1]	inhibition [1]	inhibition of aggregation [2]	nuclei count [2] [%]	inhibition [3]	nuclei count [3] [%]	z-score [4, 14]	z-score [4, 15]	z-score [4, 16]	inhibition [5]	fluorescence slope [6]	NADPH fluorescence slope [7]	slope [8]	inhibition [9]	inhibition [10]	inhibition [11]	fluorescence slope [12]	outcome [13]
CCO/C([O-])=N/c1c[n+](N2CCOCC2)no1	669	9.9% (inactive)	-18.2% (inactive)	97.5	-28.6% (inactive)	122	-0.87	-0.27	-1.04	16.8% (inactive)	-0.482 (inactive)	-6e-05 (inactive)	0.00537 (inactive)	2.9% (inactive) and 18.7% (inactive)	-10.8% (inactive)	-12.7% (inactive)		
CCOc1ccc(S(=O)(=O)N(C)C)cc1-c1nc2c(C(C)(C)C)nn(C)c2c(=O)[nH]1	411	20.9% (active)	-22.3% (inactive)	107	27.5% (inactive)	115	1.1	0.134	-1.43	17.3% (inactive)	-0.477 (inactive)	-0.000115 (inactive)	0.00418 (inactive)	19.7% (inactive)	-1.7% (inactive)	-7.19% (inactive)	0.00621 (inactive)	inactive
COc1cccc(C2C(C(=O)c3cc4ccccc4o3)=C(O)C(=O)N2CCN(C)C)c1OC (centres undefined)	516	-3.4% (inactive)	31% (inactive)	87.3	-49.8% (inactive)	124	0.445	-1.47	-1.27	22.7% (inactive)	-0.492 (inactive)	-4.6e-05 (inactive)	0.0034 (inactive)	20.6% (inactive)	9.6% (inactive)	6.82% (inactive)	0.00523 (inactive)	inactive
Cc1cn2c(-c3ccncc3)nnc2s1	443	-7.7% (inactive)	5.7% (inactive)	88.7	-73.4% (inactive)	142	1.88	0.607	-1.91	22.3% (inactive)	-0.491 (inactive)	-0.000121 (inactive)	0.0059 (inactive)	-0.946% (inactive)	4.57% (inactive)	19.6% (inactive)	0.00508 (inactive)	inactive
CCn1cc(C(=O)O)c(=O)c2cc(F)c(N3CCNCC3)nc21	528	-1.9% (inactive)	-5% (inactive)	88.6	-53.3% (inactive)	92.8	1.02	-0.267	-1.93	7.39% (inactive)	-0.463 (inactive)	-5.7e-05 (inactive)	0.00463 (inactive)	-14% (inactive)	3% (inactive)	17.6% (inactive)		
Cc1cc(C)n(Cc2cc(C)c(Cn3nc(C)cc3C)cc2C)n1	622	0.2% (inactive)	15.4% (inactive)	102	-44.5% (inactive)	137	0.927	1.3	1.6	1.63% (inactive)	-0.434 (inactive)	-0.000128 (inactive)	0.00432 (inactive)	-0.144% (inactive)	8.11% (inactive)	0.814% (inactive)	0.00602 (inactive)	inactive
CCOc1ccc(C2/C(=C(/O)c3ccc(OC)cc3)C(=O)C(=O)N2c2cc(C)on2)cc1OC (centres undefined)	314	-5.2% (inactive)	2.5% (inactive)	87.7	-84.6% (inactive)	122	0.762	0.679	-1.01	-5.26% (inactive)	-0.434 (inactive)	-0.000115 (inactive)	0.00335 (inactive)	-9.21% (inactive)	-8.23% (inactive)	-11.7% (inactive)		
CC(C)OC(=O)C(C)(C)Oc1ccc(C(=O)c2ccc(Cl)cc2)cc1	484	-9% (inactive)	28.8% (inactive)	89.5	-10.1% (inactive)	97.2	0.497	-1.12	0.95	-8.38% (inactive)	-0.446 (inactive)	1.6e-05 (inactive)	0.00465 (inactive)	-3.15% (inactive) and 23.4% (inactive)	-6.93% (inactive)	18.9% (inactive)		
O=C(Nc1ccccc1C(=O)NCCCn1ccnc1)c1ccccc1	440	-10.6% (inactive)	9.5% (inactive)	110	-58.9% (inactive)	90.3	0.245	0.366	-0.747	3.97% (inactive)	-0.353 (inactive)	1.7e-06 (inactive)	0.00553 (inactive)	-14.6% (inactive)	12.2% (inactive)	22.1% (inactive)	0.00574 (inactive)	inactive
